Assay outcomes deposited in PubChem BioAssay by National Center for Advancing Translational Sciences (NCATS).
Rows were chosen to be rich in hits. Some 7.2% of all compounds tested hit in one or more screens of this group.
ERK AVP inh: inhibitors of vasopressin-stimulated ERK signaling pathway. HEK293-V1b, vasopressin-stimulated pERK AlphaScreen. Potency, µM (series often up to 57.5 µM), hits mostly inhibitors. 72,000 tested, 0.99% active; note: nearly all actives have a fitted effect of over 55% in size
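qHTS, compounds titrated on V1b-expressing HEK293 cells. Preincubation 30 min at 37C, vasopressin 25 nM for 5 min, lysis 10 min, bead incubation 5 hr at room temperature.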
Tau filament bind: tau filament binding; P10636; recombinant tau filaments, thioflavin S fluorescence, 15 h; filaments grown with octadecylsulfate alongside compound; Potency, µM (titrated, usually from 57.1 µM); 71,000 tested, 2% active;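 note: actives lower thioflavin S fluorescence by blocking filaments or displacing dye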
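Thioflavine S fluorescence (ex 450, em 510 nm) reports filaments formed from 1 uM human tau plus 30 uM ODS over 15 h at 37 C (10 mM HEPES pH 7.4, 100 mM NaCl, 5 mM DTT); compounds displacing dye or blocking filaments lower signal.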
FLuc inh: firefly luciferase inhibition | 72,000 tested, 2.2% active | Potency, µM (series often up to 57.1 µM), actives largely listed as inhibitors | P08659 | purified firefly luciferase, luminescence, 8 min | AID 411; note: nearly all actives have a fitted effect of over 40% in size
Target sequence (P08659 whole entry, looked up): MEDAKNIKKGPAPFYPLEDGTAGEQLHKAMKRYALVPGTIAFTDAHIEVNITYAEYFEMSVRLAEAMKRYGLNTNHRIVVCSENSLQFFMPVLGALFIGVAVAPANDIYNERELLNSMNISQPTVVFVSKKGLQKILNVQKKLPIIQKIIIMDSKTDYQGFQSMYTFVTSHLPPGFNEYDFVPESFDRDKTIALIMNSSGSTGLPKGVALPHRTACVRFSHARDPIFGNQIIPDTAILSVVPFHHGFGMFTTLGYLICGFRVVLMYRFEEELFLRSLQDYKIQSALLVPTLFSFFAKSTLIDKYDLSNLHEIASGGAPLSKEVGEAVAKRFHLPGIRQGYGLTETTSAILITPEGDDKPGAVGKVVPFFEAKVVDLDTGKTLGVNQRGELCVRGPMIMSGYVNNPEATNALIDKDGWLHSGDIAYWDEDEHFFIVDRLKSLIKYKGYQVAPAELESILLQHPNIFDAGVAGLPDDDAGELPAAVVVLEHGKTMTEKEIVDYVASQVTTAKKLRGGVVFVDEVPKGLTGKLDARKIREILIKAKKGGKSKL
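Firefly luciferase (PKLight detection mix) with 10 uM ATP in pH 7.2 imidazole buffer (KCl, MgCl2, Tween 20, BSA). Compounds tested across a concentration series (qHTS). Luminescence read after 8 min at ambient temperature.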
HEK293 cAMP ctrl: raises cAMP in parental HEK293 cells, TSHR agonist counter-screen; parental HEK293 CNG cAMP sensor, membrane potential fluorescence; Potency, µM (doses to about 57.1 µM), usual class: activators; 73,000 tested, 2.5% active; AID 938; note: nearly all actives have a fitted effect of over 55% in size
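Parental HEK 293 cells stably expressing a modified CNG channel (no TSHR) report cAMP rise as membrane depolarization. Membrane potential dye with 100 uM RO 20-1724 was loaded for 60 min at room temperature, then compound added for 30 min; fluorescence read at 590 nm.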
PK Bst: modulators of Bacillus stearothermophilus pyruvate kinase | purified pyruvate kinase, luminescence ATP production; ribose 5-phosphate activator present at AC10 | Potency, µM | 51,000 tested, 1.2% active | AID 361; in the data active = potency below about 11 µM; inconclusive = mostly about 12 µM to 25 µM;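 the screen sought inhibitors and activators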
TSHR agonist: TSH receptor (human) agonism; P16473; HEK293-CNG-TSHR cells (CNG channel as cAMP sensor), membrane potential dye, cAMP; Potency, µM (series often up to 57.1 µM), actives largely listed as activators; 73,000 tested, 0.48% active; active = well fitted activation curve with a large enough effect in the main read-out, with a control signal flat, not every such curve was filed as active; inconclusive = small, poorly fitted or top-dose-only effect, or a change in a side signal; inactive = no such curve, though single readings can be large or run the other way; reference of the percent scale not stated here;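 note: the control signal comes from parental cells without the receptor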
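cAMP rise detected as CNG-channel membrane depolarization by fluorescent dye (emission 590 nm), 30 min after compound, following 60 min dye loading containing 100 uM RO 20-1724 at room temperature. Cells: TSHR/CNG HEK 293, with parental CNG HEK 293 as control.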
Large screens that a line does not name were inactive; ! = not active in a repeat. Unless noted, calls come from the whole dose curve; as a rule, active = well fitted curve in the direction sought with a large enough effect; inconclusive = small, poorly fitted or top-dose-only effect, or another doubt; inactive = no such curve, though single readings can be large; an effect the other way counts as inactive or inconclusive.

CCCCn1c(=NC(=O)c2ccco2)c(C(=O)OCC)cc2c(=O)n3ccccc3nc21	Tau filament bind 7.9µM
NC[C@@H]1O[C@H](C23CC4CC(CC(C4)C2)C3)Cc2c1ccc(O)c2O	ERK AVP inh inconclusive, Tau filament bind 32µM! (no result: PK Bst)
O=c1c(-c2ccc(F)cc2)nc2cnc(Oc3ccccc3)nc2n1Cc1cccs1	none (no result: PK Bst, TSHR agonist)
Nc1nncn1C(=O)c1c(Cl)cccc1Cl	PK Bst inconclusive (no result: TSHR agonist)
Cc1nc2ccccc2c2oc(C(=O)NCC3COc4ccccc4O3)cc12 (stereo not given)	ERK AVP inh 10µM, HEK293 cAMP ctrl 25µM, TSHR agonist inconclusive (no result: PK Bst)
COC(=O)c1ccc(COC(=O)C23CC4CC(CC(O)(C4)C2)C3)o1	TSHR agonist 25µM
COc1ccc(C2C(C(=O)N3CC(C)CC(C)C3)c3ccccc3C(=O)N2C)cc1 (stereo not given)	HEK293 cAMP ctrl 16µM, TSHR agonist inconclusive
O=C(Nc1ccc(OC(F)(F)F)cc1)C1=NCCN1	FLuc inh 10µM, HEK293 cAMP ctrl inconclusive, TSHR agonist inconclusive
CCOC(=O)CC(=O)Nc1ccccc1C(=O)O	none (no result: PK Bst)
O=c1sc2ccccc2n1COc1ccccc1	HEK293 cAMP ctrl 25µM, TSHR agonist inconclusive (no result: PK Bst)
CN(Cc1ccccc1)C(=O)CSc1nc2ccccc2c(=O)n1Cc1ccco1	HEK293 cAMP ctrl 25µM, TSHR agonist inconclusive
C=CCSc1nnc2nc3c(nn12)c1cc(C)ccc1n3CC=C	ERK AVP inh inconclusive, Tau filament bind 6.3µM (no result: PK Bst)
c1ccc(CNc2nc(-c3ccc4c(c3)OCO4)nc3ccccc23)cc1	ERK AVP inh 20µM (no result: PK Bst)
Cc1ccc(-n2ncc3c(=O)n(CC(=O)N4CCCc5ccccc54)cnc32)cc1C	ERK AVP inh 25µM (no result: PK Bst)
COc1ccc(-c2[nH]ncc2-c2ccc3c(c2)OCCO3)c(O)c1	none
CCNc1ncc2nc(C)c(=O)n(Cc3ccc(F)cc3)c2n1	none (no result: PK Bst)
C=CCn1c(SCC(=O)NCc2cccs2)nnc1C1CCCCC1	none
CCc1cccc(CC)c1N(COC)C(=O)Cn1c(CO)nc2ccccc21	none
CC(C)CN1CCC2(CC1)CCN(C(=O)c1cc(C(F)(F)F)cc(C(F)(F)F)c1)CC2	HEK293 cAMP ctrl inconclusive, TSHR agonist inconclusive (no result: PK Bst)
CCCn1c(=O)c2ccccc2n2c(SCCOc3ccc(C)cc3)nnc12	HEK293 cAMP ctrl 20µM, TSHR agonist inconclusive (no result: PK Bst)
c1ccc2nc3c(nc2c1)sc1nc2ccccc2n13	PK Bst inconclusive
O=C1c2ccccc2-c2onc3ccc(NCc4ccco4)c1c23	PK Bst 5.26 (no result: ERK AVP inh, Tau filament bind, HEK293 cAMP ctrl, TSHR agonist)
COc1ccc(C(=O)N2CCC3(CC2)CCN(c2ccncc2)CC3)cc1	none (no result: PK Bst)
O=c1c(O)c(-c2ccc(O)c(O)c2)oc2ccccc12	ERK AVP inh inconclusive, Tau filament bind inconclusive (no result: PK Bst)
CCOC(=O)Nc1ccc2c(c1)N(C(=O)N1CCN(C)CC1)c1ccccc1S2	ERK AVP inh inconclusive, Tau filament bind 16µM
Cc1oc(-c2ccccc2F)nc1CS(=O)(=O)CC(=O)N1CCOCC1	HEK293 cAMP ctrl 32µM, TSHR agonist inconclusive (no result: PK Bst)
O=Cc1ccc(OC2C=CC(C#Cc3ccccc3)OC2CO)cc1 (stereo not given)	none (no result: Tau filament bind, FLuc inh, PK Bst)
COc1cccc(N=Cc2ccc(O)cc2O)c1	Tau filament bind 32µM (no result: PK Bst)
c1csc(CNc2nc(-c3ccoc3)nc3ccccc23)c1	Tau filament bind 25µM (no result: PK Bst)
Cc1ccc(-c2cc3nc(C)cc(NCc4ccco4)n3n2)cc1	FLuc inh 7.9µM, PK Bst 6.5
CNc1cc(-c2ccccc2CN(C)C)ncn1	none (no result: PK Bst)
c1ccc2c(c1)NC(c1ccncc1)n1c-2nc2ccccc21 (stereo not given)	none (no result: ERK AVP inh, Tau filament bind, HEK293 cAMP ctrl, TSHR agonist)
Cc1cccc(CNc2ccnc(-c3cccc(C#N)c3)n2)c1	HEK293 cAMP ctrl inconclusive, TSHR agonist inconclusive (no result: PK Bst)
O=C1c2ccc(O)c(O)c2C(=O)c2c(O)ccc(O)c21	ERK AVP inh 3.2µM (no result: Tau filament bind, FLuc inh, HEK293 cAMP ctrl, PK Bst, TSHR agonist)
Cn1c(=O)c2c(nc(CN3CCc4ccccc4C3)n2CCc2ccccc2)n(C)c1=O	HEK293 cAMP ctrl 5.01µM, TSHR agonist inconclusive
C[C@H](CCC(=O)NN)[C@@H]1CC[C@@H]2[C@H]3CC[C@H]4C[C@@H](O)CC[C@@]4(C)[C@@H]3CC[C@]21C	none (no result: PK Bst)
